Source: PubChem BioAssay
AF4-AF9 inh = inhibitors of human MLL-AF4/AF9 interaction | P42568 | AlphaScreen, biotin-AF4 peptide binding to FLAG-AF9 | inhibition, % at 10 µM | 350,000 tested, 0.47% active | AID 651704;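 active = every replicate reaching a set inhibition limit, whatever the replicate mean, cut at about 25% in these data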;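 also: 0% = plate neutral control median and 100% = total signal loss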
PGC1a acetyl inh = lowers PGC1a acetylation signal in U2OS cells; AlphaScreen anti-acetyl-lysine; with virally co-expressed GCN5 acetyltransferase; AID 651687; 350,000 tested, 0.17% active; inhibition, % at 15.6 µM;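 active = every replicate shows inhibition of at least 40%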;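 also: 0% = neutral control wells and 100% = positive control wells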
GSIS activator = primary screen for activators of insulin secretion dependent on glucose, INS-1E cells, GLuc reporter luminescence | activation, % at 16.6 µM | INS-1E GLuc reporter insulin secretion, 2-3 h | 370,000 tested, 0.61% active;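 active = lowest replicate activation of at least 40%, so every replicate reaches that level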;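 also: 0% = median of neutral control wells and 100% = median of IBMX positive control wells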
Env fusion inh = blocks HIV Env-driven cell-cell fusion | HeLa-JRFL Env/CEM21 cell fusion, luciferase | inhibition, % at 12.3 µM | 360,000 tested, 1.1% active | AID 651610;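 active = mean replicate inhibition score of at least 50 and every replicate individually at or above 50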;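 also: 0% = plate neutral controls and 100% = maraviroc near 300 nM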
NSD2 inh = inhibitors of human histone methyltransferase NSD2; O96028; NSD2 peptide methylation, AlphaScreen, 120 min; inhibition, % at 12.5 µM; 310,000 tested, 0.54% active; in the data active = inhibition above about 50%
Target sequence (O96028 whole entry, looked up): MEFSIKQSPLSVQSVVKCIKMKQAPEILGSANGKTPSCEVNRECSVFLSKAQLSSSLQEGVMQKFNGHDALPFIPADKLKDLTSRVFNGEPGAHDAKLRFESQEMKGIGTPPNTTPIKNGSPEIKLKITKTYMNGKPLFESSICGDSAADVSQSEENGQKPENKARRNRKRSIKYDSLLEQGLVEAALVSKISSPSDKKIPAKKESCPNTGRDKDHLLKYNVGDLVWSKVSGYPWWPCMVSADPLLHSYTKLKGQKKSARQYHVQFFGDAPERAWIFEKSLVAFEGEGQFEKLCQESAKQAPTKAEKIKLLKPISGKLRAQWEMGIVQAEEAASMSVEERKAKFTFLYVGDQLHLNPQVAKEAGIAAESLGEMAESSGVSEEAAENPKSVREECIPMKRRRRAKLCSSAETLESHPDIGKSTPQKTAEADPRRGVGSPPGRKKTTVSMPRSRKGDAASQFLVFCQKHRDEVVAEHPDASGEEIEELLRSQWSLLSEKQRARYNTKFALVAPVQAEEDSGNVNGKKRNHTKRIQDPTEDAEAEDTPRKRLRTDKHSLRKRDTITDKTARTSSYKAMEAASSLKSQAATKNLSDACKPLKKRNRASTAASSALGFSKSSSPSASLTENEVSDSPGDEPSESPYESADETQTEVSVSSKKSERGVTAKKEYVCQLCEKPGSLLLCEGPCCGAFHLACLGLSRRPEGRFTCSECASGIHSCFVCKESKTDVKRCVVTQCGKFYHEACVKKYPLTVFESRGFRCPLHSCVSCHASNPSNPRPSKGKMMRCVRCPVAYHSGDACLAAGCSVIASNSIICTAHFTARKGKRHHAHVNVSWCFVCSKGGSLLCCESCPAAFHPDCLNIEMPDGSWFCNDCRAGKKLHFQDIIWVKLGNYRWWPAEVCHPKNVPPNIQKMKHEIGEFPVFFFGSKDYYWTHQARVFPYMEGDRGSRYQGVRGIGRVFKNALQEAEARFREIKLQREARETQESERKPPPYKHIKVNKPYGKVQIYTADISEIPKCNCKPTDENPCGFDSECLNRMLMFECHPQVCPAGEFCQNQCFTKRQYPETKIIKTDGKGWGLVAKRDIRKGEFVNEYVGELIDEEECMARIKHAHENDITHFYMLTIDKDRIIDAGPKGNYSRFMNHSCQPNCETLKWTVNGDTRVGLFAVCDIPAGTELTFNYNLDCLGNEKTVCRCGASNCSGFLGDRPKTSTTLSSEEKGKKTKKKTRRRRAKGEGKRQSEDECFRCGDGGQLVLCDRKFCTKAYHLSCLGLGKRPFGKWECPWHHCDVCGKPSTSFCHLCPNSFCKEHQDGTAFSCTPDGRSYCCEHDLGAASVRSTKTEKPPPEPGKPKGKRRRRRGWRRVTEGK
Numbers without * were called inactive; [ ] = remark or other dose. A selection: hits, their analogues and other compounds. The true share with any hit is near 2.1%.

What do the screens show for `Cc1cc2c(ncn2C)c(NS(=O)(=O)c2ccc(F)cc2)c1C`?
AF4-AF9 inh: -1; PGC1a acetyl inh: 3; GSIS activator: 7; Env fusion inh: 2; NSD2 inh: -1

How did CC(C)(C)N1C(=O)[C@H]2[C@@H](c3ccc(Br)cc3)N3C(=O)N(c4ccccc4)C(=O)[C@@]3(Cc3ccccc3)[C@H]2C1=O do in these assays?
AF4-AF9 inh: 4; GSIS activator: 3; Env fusion inh: 68*

Results for COCCCNC(=S)Nc1cc2oc3ccccc3c2cc1OC ?
AF4-AF9 inh: 2; PGC1a acetyl inh: 5; GSIS activator: -6; Env fusion inh: 68*; NSD2 inh: 2

Results for CCCCNC(=S)Nc1ccc2nc3n(c(=O)c2c1)CCCCC3 ?
AF4-AF9 inh: 0; Env fusion inh: 10; NSD2 inh: 8

Results for CC1CCCCN1C(=O)COC(=O)CSc1ccc(C(N)=O)cc1[N+](=O)[O-] (centres undefined) ?
AF4-AF9 inh: -1; PGC1a acetyl inh: -1; GSIS activator: 45*; NSD2 inh: 3

How did O=S(=O)(c1ccc(NCCCO)nc1)N1CCOCC1 do in these assays?
AF4-AF9 inh: -1; GSIS activator: 49*; Env fusion inh: 9; NSD2 inh: 0

Results for CC(C)N1CCc2c(sc(NC(=O)c3ccc([N+](=O)[O-])o3)c2C(N)=O)C1 ?
AF4-AF9 inh: 6; GSIS activator: -31; Env fusion inh: 106*; NSD2 inh: 13

Results for C1CCN=C(Nc2nc3c(s2)CCCC3)CC1 ?
AF4-AF9 inh: 17; PGC1a acetyl inh: 0; GSIS activator: 3; NSD2 inh: 3

What do the screens show for `C[C@H](CO)N1C[C@H](C)[C@H](CN(C)Cc2ccc3c(c2)OCO3)Oc2ccc(NC(=O)Nc3ccc4c(c3)OCO4)cc2CC1=O`?
AF4-AF9 inh: 2; PGC1a acetyl inh: -12; GSIS activator: -19; Env fusion inh: 16[16.7 µM]

How did COc1cccc(S(=O)(=O)N(C)C[C@@H]2Oc3cc(C#CCC(C)C)ccc3S(=O)(=O)N([C@@H](C)CO)C[C@@H]2C)c1 do in these assays?
AF4-AF9 inh: -3; PGC1a acetyl inh: 3; GSIS activator: -19; Env fusion inh: 85*[16.7 µM]

What do the screens show for `CCN1/C(=C\c2ccc3cc(C)ccc3[n+]2CC)Sc2cc(C)c(C)cc21`?
AF4-AF9 inh: 5; GSIS activator: -39; Env fusion inh: 23; NSD2 inh: 54*

How did CCCC#Cc1ccc2c(c1)O[C@H](CN(C)Cc1ccc3c(c1)OCO3)[C@H](C)CN([C@H](C)CO)S2(=O)=O do in these assays?
AF4-AF9 inh: 4; PGC1a acetyl inh: -23; GSIS activator: -19; Env fusion inh: 56*[16.7 µM]

How did O=C(NNC(=O)C(c1ccccc1)c1ccccc1)c1ccccn1 do in these assays?
AF4-AF9 inh: 4; GSIS activator: -7; Env fusion inh: 74*; NSD2 inh: -1

Results for COc1cccc(OC)c1NC(=O)C1CCCN1C(=O)NCc1ccccc1 (centres undefined) ?
PGC1a acetyl inh: 97*; Env fusion inh: -146

Results for CC(Oc1ccc2ccc(=O)oc2c1)C(=O)NCCN1CCOCC1 (centres undefined) ?
AF4-AF9 inh: -8; PGC1a acetyl inh: -1; GSIS activator: 14; Env fusion inh: 65*; NSD2 inh: -5

What do the screens show for `COC(=O)c1[nH]c2ccc(Br)cc2c1NC(=O)CN1CCCCC1CCO` (centres undefined)?
PGC1a acetyl inh: 0; NSD2 inh: -1

What do the screens show for `COc1ccc(NC(=O)C2CCCN2C(=O)NCc2ccccc2)cc1OC` (centres undefined)?
Env fusion inh: 13; NSD2 inh: -4

How did O=C(Nc1ccc(Cl)c(Cl)c1)Nc1ccc(N2CCCC2)c(S(=O)(=O)Nc2ccccc2Cl)c1 do in these assays?
GSIS activator: -4; Env fusion inh: 81*; NSD2 inh: -3

Results for Cc1ccc(C=Nc2ccccc2C(N)=O)o1 ?
AF4-AF9 inh: -9; GSIS activator: -11; Env fusion inh: 5; NSD2 inh: -4

What do the screens show for `COc1ccc(CCn2c(O)c(C3=c4ccccc4=NC3=O)sc2=S)cc1OC`?
AF4-AF9 inh: 2; PGC1a acetyl inh: -11; GSIS activator: 22; Env fusion inh: -11; NSD2 inh: -2

Results for O=C(CSc1ccsc1[N+](=O)[O-])NCc1ccco1 ?
AF4-AF9 inh: 5; GSIS activator: 1; Env fusion inh: 19; NSD2 inh: 3
